# Inconclusive results are not listed. A call without a number means that no potency is given here. Calls of active or inactive are those of the source. Calls follow the shape of the dose curve; as a rule, active = well fitted curve in the direction sought with a large enough effect; inconclusive = small, poorly fitted or top-dose-only effect, or another doubt; inactive = no such curve, though single readings can be large; an effect the other way counts as inactive or inconclusive.
# Assays:
# [1] = target: Lysine-specific demethylase 5B (Homo sapiens) (UniProt Q9UGL1); assay: Optimization screen for KDM5B Histone Demethylases FDH coupled qHTS against the LOPAC library (AID 1347166); details: KDM5B demethylation, FDH-coupled NADH fluorescence (FDH is formaldehyde dehydrogenase); series mostly up to 57.5 µM
# In short: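 KDM5BDeltaAP (200nM final) in 50mM HEPES pH 7.5, 0.01% Tween-20 was preincubated with compound for 10 min at room temperature. A substrate mix of 12.5uM H3K4Me3, 25uM a-ketoglutarate, ascorbate, Fe2+, NAD+ and formaldehyde dehydrogenase was then added. NADH fluorescence (340/450 nm) was read initially and after 30 min.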
# [2] = Confirmatory screen NINDS Rhodamine qHTS for Zika virus inhibitors (AID 1347161); details: purified enzyme assay, Rhodamine110 substrate fluorescence, 15 min; also: potency is read from the fitted curve at half-maximal effect; nearly all actives have a fitted effect of over 60% in size
# Text: Avindra Nath, Ph.D., National Institute of Neurological Disorders and Stroke (NINDS), Bethesda, MD
# Radhakrishnan Padmanabhan, Ph.D., Georgetown University (GU), Washington D.C.
# Zika Virus causes congenital defects, including microcephaly and is associated with Guillain-Barre syndrome, eningoencephalitis and myelitis in infected adult. […] Using a target-based approach, we hope to establish a screening paradigm to uncover novel, cell-active NS2B-NS3 protease (Zika Virus) specific inhibitors from NCATS' collection of small molecules using qHTS.
# Four assay panel was created to identify potential Zika Virus inhibitors. Namely, (1) GU unlinked NS2B-NS3 AMC tagged protease qHTS, (2) GU unlinked NS2B-NS3 Rhodamine tagged protease qHTS, (3) NINDS linked NS2B-NS3 AMC tagged protease qHTS, (4) NINDS linked NS2B-NS3 Rhodamine tagged protease qHTS. Active compounds were re-acquired and re-screened to confirm inhibition. Inhibitors were further screened against various confirmatory and counterscreens in dose response format.
# Early Translation Branch (ETB)
# National Center for Advancing Translational Sciences (NCATS), Rockville, MD
# National Institute of Health (NIH), Bethesda, Maryland
# For the linked assay, Nath lab (NINDS) provided the purified linked NS2B-NS3 protease which is consists of hydrophilic domain of NS2B linked to the NS3 protease domain by a flexible (-[…]-) linker. Control compound aprotinin is obtained from Thermo Scientific (#78432; Waltham, Massachusetts). Rhodamine110 substrate ([N-Cbz]-Nle-Lys-Arg-Arg-Rhod110-Arg-Arg-Lys-Nle-[N-Cbz]) was purchased from either Genscript or Bachem.
# 1536-well Protease (Rhodamine110 Substrate) Assay:
# Briefly, 3 microL of enzyme (25 nM final concentration), in assay buffer (10 mM Tris-HCl pH 8.0 with 0.01% Tween 20) were dispensed into a 1,536-well solid-bottom black plate (Greiner Bio One, Monroe, NC). Twenty-three nL of compounds (final concentration range 7.28 nM to 114 microM) or control Aprotinin (final concentration range 3.47 nM to 114 microM) were transferred via Wako Pin-tool (Wako Automation, Richmond, VA). Samples were incubated (room temperature, protected from light) for 15 minutes followed by a 1 microL Rhodamine110 substrate addition (1.5 microM final concentration). Plates were then immediately read on a ViewLux High-throughput CCD imager (PerkinElmer, Waltham, MA) equipped with FITC fluorescence optics (480(20) nm excitation, 540(25) nm emission), then incubated (room temperature, protected from light) for 15 minutes (~15% conversion). The change in fluorescence intensity over the 15-minute reaction period was normalized against no-inhibitor and no-enzyme controls and the resulting percent inhibition data were fitted to a 4-parameter Hill equation. Aprotinin was used as intraplate control.
# [3] = test system: Zika virus NS2B-NS3 protease (linked construct); assay: 384 well plate NINDS Rhodamine confirmatory qHTS for Zika virus inhibitors (AID 1347164); details: rhodamine-110 peptide substrate fluorescence; also: potency is read from the fitted curve at half-maximal effect; nearly all actives have a fitted effect of over 65% in size
# In short: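 Compounds are incubated about 15 minutes with linked protease (5, 30 or 60 nM final). Rhodamine 110-tagged Ac-LKRR substrate (10 microM final) is added and fluorescence measured after 25 minutes.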
# [4] = Vero cells viability qHTS for Zika virus inhibitors (AID 1347167); details: cytotoxicity counter-screen (Zika); series mostly up to 45.9 µM
# In short: (§1)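 Luminescent ATP readout (CellTiter Glo) after 30 min at 37 degrees C gives viability; cells in DMEM + 4% FBS were treated 24 to 48 hours with compound, following overnight attachment.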
# [5] = HepG2 cells viability qHTS for Zika virus inhibitors (AID 1347168); details: Zika counter-screen; series mostly up to 45.9 µM
# In short: as §1
# [6] = test system: Zika virus NS2B-NS3 protease (linked construct); assay: Primary screen NINDS Rhodamine qHTS for Zika virus inhibitors (AID 1347160); details: purified NS2B-NS3 protease, Rhodamine110 substrate fluorescence; series mostly up to 57.1 µM; also: nearly all actives have a fitted effect of over 55% in size
# In short: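 Aprotinin served as in-plate control. Conditions: 25 nM linked NS2B-NS3, pH 8.0 Tris buffer, titrated compounds, 15 min preincubation and 15 min reaction with 1.5 microM Rhod110 substrate at room temperature.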
# [7] = test system: Zika virus NS2B-NS3 protease (unlinked complex); assay: Primary screen GU Rhodamine qHTS for Zika virus inhibitors: Unlinked NS2B-NS3 protease assay (AID 1347159); details: Recombinant ZIKV NS2B-NS3 protease, Rhodamine110 substrate fluorescence; series mostly up to 107 µM; also: nearly all actives have a fitted effect of over 60% in size
# In short: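 Buffer 10 mM Tris-HCl pH 8.0, 0.01% Tween 20. Unlinked protease 25 nM; compound preincubation 15 min, RT, protected from light. Substrate Rhod110, 1.5 microM; ~15% conversion in 15 min.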
# [8] = Tertiary RLuc qRT-PCR qHTS assay for Zika virus inhibitors (AID 1347169); details: infected Vero cells, reporter luminescence, 48-72 h; series mostly up to 45.9 µM; also: top concentration of the series differs between compounds; nearly all actives have a fitted effect of over 55% in size
# In short: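 Orthogonal cell-based infection assay using recombinant ZIKV-RLuc (Cambodian) in Vero cells; compound added prior to virus at MOI 1-2. Incubation lasts 48-72 hrs at 37 degrees C before live-cell Renilla substrate is added and luminescence measured.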
# [9] = test system: Zika virus NS2B-NS3 protease (linked); assay: 384 well plate NINDS AMC confirmatory qHTS for Zika virus inhibitors (AID 1347163); details: Recombinant NS2B-NS3 protease, Ac-VKTGKR-AMC fluorescence; series mostly up to 1 mM; also: potency is read from the fitted curve at half-maximal effect; nearly all actives have a fitted effect of over 50% in size
# Text: Description: Assay Submitters (PI): Avindra Nath, Ph.D., National Institute of Neurological Disorders and Stroke (NINDS), Bethesda, MD Radhakrishnan Padmanabhan, Ph.D., Georgetown University (GU), Washington D.C. Zika Virus causes congenital defects, including microcephaly and is associated with Guillain-Barre syndrome, eningoencephalitis and myelitis in infected adult. […] Using a target-based approach, we hope to establish a screening paradigm to uncover novel, cell-active NS2B-NS3 protease (Zika Virus) specific inhibitors from NCATS' collection of small molecules using qHTS. […] Four assay panel was created to identify potential Zika Virus inhibitors. Namely, (1) GU unlinked NS2B-NS3 AMC tagged protease qHTS, (2) GU unlinked NS2B-NS3 Rhodamine tagged protease qHTS, (3) NINDS linked NS2B-NS3 AMC tagged protease qHTS, (4) NINDS linked NS2B-NS3 Rhodamine tagged protease qHTS. Active compounds are validated using a secondary assay in 384 well plate format. Early Translation Branch (ETB) National Center for Advancing Translational Sciences (NCATS), Rockville, MD National Institute of Health (NIH), Bethesda, Maryland
# 384-well NINDS AMC Assay The protease was diluted to 7.5 nM, 40.9 nM, or 82 nM in assay buffer and dispensed into a 96-well PCR plate (Applied Biosystems); 20 or 22 microL was transferred to a black 384-well assay plate (final protease concentration of 5 nM, 30 nM, or 60 nM, respectively). Compounds (3 microL, 1 microM - 10 mM, DMSO) were diluted and transferred to the assay plate (final concentrations ranged from 100 nM to 1 mM). Compounds were incubated with protease for ~15 minutes. The substrate, Ac-VKTGKR-AMC (Genscript), was dissolved in DMSO to a concentration of 6 mM and further diluted into assay buffer to a working concentration of 180 microM, then dispensed into a 384-well preparation plate (Eppendorf). […] After 25 minutes, the fluorescence intensity (excitation: 355 nm, emission: 460 nm) was measured and normalized to no-enzyme and no-inhibitor controls. […]
# Sequence of Lysine-specific demethylase 5B (Homo sapiens) (Q9UGL1 whole entry, looked up): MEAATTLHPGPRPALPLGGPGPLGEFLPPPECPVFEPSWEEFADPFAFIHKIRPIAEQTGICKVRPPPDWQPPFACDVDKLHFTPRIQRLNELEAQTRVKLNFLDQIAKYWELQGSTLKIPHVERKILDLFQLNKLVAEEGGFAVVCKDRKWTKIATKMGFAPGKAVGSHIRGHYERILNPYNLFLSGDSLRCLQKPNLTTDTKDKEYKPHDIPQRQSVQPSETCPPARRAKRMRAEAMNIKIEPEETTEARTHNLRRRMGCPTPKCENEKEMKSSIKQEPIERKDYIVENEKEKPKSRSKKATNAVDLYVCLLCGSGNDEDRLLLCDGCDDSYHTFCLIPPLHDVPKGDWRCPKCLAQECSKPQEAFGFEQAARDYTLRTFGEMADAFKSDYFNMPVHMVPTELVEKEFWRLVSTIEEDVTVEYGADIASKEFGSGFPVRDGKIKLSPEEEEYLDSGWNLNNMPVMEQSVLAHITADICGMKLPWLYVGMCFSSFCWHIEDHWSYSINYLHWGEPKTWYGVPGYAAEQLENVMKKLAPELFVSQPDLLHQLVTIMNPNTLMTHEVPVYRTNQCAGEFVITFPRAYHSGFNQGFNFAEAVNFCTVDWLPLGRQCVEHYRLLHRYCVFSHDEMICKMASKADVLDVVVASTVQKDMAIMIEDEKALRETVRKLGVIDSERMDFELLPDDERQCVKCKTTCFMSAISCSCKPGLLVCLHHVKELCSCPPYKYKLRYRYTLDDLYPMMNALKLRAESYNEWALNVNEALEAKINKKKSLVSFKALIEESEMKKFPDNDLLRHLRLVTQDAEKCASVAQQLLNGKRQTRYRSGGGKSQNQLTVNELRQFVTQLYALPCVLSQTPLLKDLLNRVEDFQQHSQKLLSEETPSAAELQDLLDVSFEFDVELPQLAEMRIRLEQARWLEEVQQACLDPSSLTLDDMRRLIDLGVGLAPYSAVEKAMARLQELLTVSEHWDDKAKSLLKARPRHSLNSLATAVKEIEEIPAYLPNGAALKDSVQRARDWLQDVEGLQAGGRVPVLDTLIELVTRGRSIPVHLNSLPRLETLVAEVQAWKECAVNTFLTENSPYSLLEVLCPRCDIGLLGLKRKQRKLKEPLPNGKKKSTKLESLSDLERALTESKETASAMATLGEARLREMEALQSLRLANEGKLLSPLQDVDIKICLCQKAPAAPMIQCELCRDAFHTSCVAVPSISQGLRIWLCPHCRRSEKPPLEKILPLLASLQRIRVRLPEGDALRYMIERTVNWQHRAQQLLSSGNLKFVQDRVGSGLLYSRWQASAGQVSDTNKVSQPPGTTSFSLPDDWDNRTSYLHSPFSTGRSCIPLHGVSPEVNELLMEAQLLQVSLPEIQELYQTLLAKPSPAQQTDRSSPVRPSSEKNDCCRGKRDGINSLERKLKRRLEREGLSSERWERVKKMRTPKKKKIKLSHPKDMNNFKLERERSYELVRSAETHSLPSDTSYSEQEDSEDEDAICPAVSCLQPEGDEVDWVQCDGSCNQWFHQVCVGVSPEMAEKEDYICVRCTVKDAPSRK
smiles,measurement,setting,value
CC(C)(C)NCC(O)c1ccccc1Cl (configuration not stated),outcome,[1],inactive
Cc1ncsc1CCCl,outcome,[1],inactive
COc1ccc2c(c1OC)C(=O)O[C@H]2[C@@H]1c2cc3c(cc2CCN1C)OCO3,outcome,[1],inactive
O=P1(N(CCCl)CCCl)NCCCO1 (configuration not stated),outcome,[1],inactive
CCC1(c2ccc(N)cc2)CCC(=O)NC1=O (configuration not stated),outcome,[1],inactive
C[C@]12CC[C@@H]3c4ccc(OC(=O)N(CCCl)CCCl)cc4CC[C@H]3[C@@H]1CC[C@@H]2O,Potency,[2],1.97 µM (active)
same,Potency,[3],39.8 µM (active)
same,Potency,[4],inactive
same,outcome,[5],inactive
C[C@]12CC[C@@H]3c4ccc(OC(=O)N(CCCl)CCCl)cc4CC[C@H]3[C@@H]1CC[C@@H]2OP(=O)(O)O,outcome,[6],inactive
C=C(C)[C@H]1CN[C@H](C(=O)O)[C@H]1CC(=O)O,outcome,[1],inactive
CC(=O)OCC1=C(C(=O)O)N2C(=O)[C@@H](N)[C@H]2SC1,outcome,[7],inactive
same,Potency,[2],24.8 µM (active)
same,Potency,[8],inactive
O=c1c(C2CC(c3ccc(-c4ccc(Br)cc4)cc3)Cc3ccccc32)c(O)sc2ccccc12 (configuration not stated),Potency,[2],2.2 µM (active)
same,Potency,[9],11.2 µM (active)
same,Potency,[3],17.8 µM (active)
same,Potency,[4],inactive
same,outcome,[5],inactive
O=C1OC(c2ccc(O)c(S(=O)(=O)O)c2)(c2ccc(O)c(S(=O)(=O)O)c2)c2c(Br)c(Br)c(Br)c(Br)c21,Potency,[2],2.51 µM (active)
same,Potency,[9],112 µM (active)
O=c1[nH]oc2c1CCNC2,outcome,[1],inactive
O=C(CCCN1CCC2(CC1)C(=O)NCN2c1ccccc1)c1ccc(F)cc1,outcome,[1],inactive
CC(C)N(CCC(C(N)=O)(c1ccccc1)c1ccccn1)C(C)C (configuration not stated),outcome,[7],inactive
same,outcome,[6],inactive
same,outcome,[1],inactive
O=C(O)CCCc1ccc(N(CCCl)CCCl)cc1,outcome,[1],inactive

# Reference: PubChem BioAssay (NCATS)
